Source: PubChem BioAssay (The Scripps Research Institute Molecular Screening Center)
hgDAF12 agonist – H. glycines DAF-12 receptor agonists, primary screen, cell-based, luminescence, HEK293, GAL4 fusion, UAS-luciferase. 1.8% of 370,000 active. HEK293 GAL4-hgDAF12 UAS-luciferase reporter, agonist luminescence; normalized to butyrate control. AID 687014, 2013. activation, % at 6.8 µM. Nuclear hormone receptor DAF-12 (Heterodera glycines), GAL4 fusion;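 active = activation above a cutoff set at the mean of all screened compounds plus 3 SD, cut at about 10% in these data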;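 note: 0% = DMSO wells and 100% = sodium butyrate wells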
DAX1 inh-1 – DAX1 (NR0B1) inhibitors on StAR promoter, primary screen, cell-based, luminescence, SF-1 (NR5A1), full-length DAX-1 | inhibition, % at 6.8 µM | 1.1% of 370,000 active | AID 652010, 2013 | HEK293T StAR-luciferase reporter, SF-1/DAX-1 repression relief;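 active = inhibition above the mean over all tested compounds plus 3 SD, cut at about 3.6% in these data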;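 note: 0% = DAX-1 cells with DMSO and 100% = cells lacking DAX-1 with DMSO; higher inhibition means more luminescence from relief of DAX-1 repression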
ssDAF-12 act – S. stercoralis DAF-12 nuclear receptor activators, primary screen, cell-based, luminescence, HEK293, GRIP1 co-expression, lit1-tk-luc. HEK293 ssDAF-12/GRIP1 lit1-tk-luc reporter; % of 3 µM dafachronic acid response. 1% of 370,000 active. AID 652126, 2013. activation, % at 6.8 µM. Nuclear hormone receptor DAF-12 (Strongyloides stercoralis);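 active = activation above the mean over all tested compounds plus 3 SD, cut at about 0.9% in these data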;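 note: 0% = DMSO-only wells and 100% = 3 µM delta7-dafachronic acid wells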
hcDAF-12 act – H. contortus DAF-12 nuclear receptor activators, primary screen, cell-based, luminescence, HEK293, lit1-tk-luc reporter; activation, % at 6.8 µM; 1.4% of 370,000 active; HEK293 hcDAF-12 lit1-tk-luc reporter; 0% DMSO, 100% Δ7-dafachronic acid;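 active = activation above the mean of all tested compounds plus 3 SD, cut at about 5.5% in these data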;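 note: 100% = response to 3 µM Δ7-dafachronic acid high control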
DAX1 inh-2 – DAX1 (NR0B1) inhibitors, primary screen, cell-based, HEK293, Gal4-DAX1, luciferase luminescence | Nuclear receptor subfamily 0 group B member 1 (Homo sapiens), P51843 | HEK293 Gal4-DAX1 luciferase reporter | inhibition, % at 6.75 µM | 0.99% of 340,000 active | AID 504766, 2011;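 active = inhibition above the mean over all tested compounds plus 3 SD, cut at about 4.2% in these data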;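 note: 0% = DAX1-transfected cells with DMSO and 100% = empty-vector control cells with DMSO; inhibition shows as a rise in luminescence from relieved DAX1 repression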
AHR act – AHR activators, primary screen, cell-based, luminescence, luciferase reporter, human | Aryl hydrocarbon receptor (Homo sapiens), P35869 | AHR-responsive luciferase reporter cells | activation, % at 5 µM | 2.5% of 320,000 active; in the data active = activation above about 47%;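 note: 0% = vehicle wells and 100% = reference agonist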
LXRb hcDAF ctr – LXR agonists, Gal4 luciferase reporter, confirmation, counter-screen for hcDAF-12 agonist project, cell-based, luminescence, HEK293, H. contortus campaign | HEK293 Gal4-LXR tk-luc reporter, 24 h; normalized: DMSO 0%, positive control 100% | activation, % at 6.8 µM | shares compounds with hcDAF-12 act | 3,400 tested, under 10 active;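 active = mean percent activation of the reporter above a cutoff set as the average over tested compounds plus their standard deviation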
Target sequence (P55055 whole entry, looked up, the tested form may be a part): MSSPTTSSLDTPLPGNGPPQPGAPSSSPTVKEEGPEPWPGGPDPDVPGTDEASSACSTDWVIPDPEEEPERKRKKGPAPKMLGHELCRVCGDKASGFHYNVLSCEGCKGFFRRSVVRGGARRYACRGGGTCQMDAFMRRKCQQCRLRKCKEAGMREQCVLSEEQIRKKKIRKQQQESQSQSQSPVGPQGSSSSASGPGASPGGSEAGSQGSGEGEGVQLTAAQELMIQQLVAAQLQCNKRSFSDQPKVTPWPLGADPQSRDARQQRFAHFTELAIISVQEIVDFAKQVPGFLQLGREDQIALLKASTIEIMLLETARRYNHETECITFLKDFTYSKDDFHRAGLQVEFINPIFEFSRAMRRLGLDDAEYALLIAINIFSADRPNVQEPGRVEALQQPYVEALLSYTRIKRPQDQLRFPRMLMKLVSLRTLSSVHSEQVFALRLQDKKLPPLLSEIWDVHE
hcDAF12 ag – H. contortus DAF-12 receptor agonists, confirmation, cell-based, luminescence, HEK293, lit1-tk-luc, triplicate. shares compounds with hcDAF-12 act. HEK293 hcDAF-12 lit1-tk-luc reporter; % of Δ7-dafachronic acid response. activation, % at 6.8 µM. 61% of 3,400 active;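 active = mean activation across triplicate tests above the threshold derived from the earlier primary screen, cut at about 5.5% in these data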;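 note: 0% = DMSO only wells and 100% = 3 µM Δ7-dafachronic acid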
hgDAF12 ag – H. glycines DAF-12 receptor agonists, confirmation, cell-based, luminescence, HEK293, GAL4-LBD fusion. shares compounds with hgDAF12 agonist. HEK293 GAL4-hgDAF12 luciferase reporter, agonist mode; percent of butyrate response. activation, % at 6.8 µM. 80% of 3,300 active. AID 743050, 2013;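 active = mean activation over triplicate wells above the hit cutoff derived from the earlier primary screen, cut at about 11% in these data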;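 note: 0% = DMSO low control and 100% = 2 mM sodium butyrate high control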
LXRb DAF12 ctr – LXR agonists, Gal4 luciferase reporter, confirmation, counter-screen for hgDAF-12 agonist project, cell-based, luminescence, HEK293, H. glycines campaign; activation, % at 6.8 µM; 3,300 tested, under 10 active; 24 h; shares compounds with hgDAF12 agonist; AID 743051, 2013;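 active = mean activation of the triplicate above a set limit carried over from the primary screen, none filed active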
The depositor's hits bear a star; x = no result given. An excerpt weighted towards active compounds, which were near 5.7% of everything screened.

SMILES	hgDAF12 agonist	DAX1 inh-1	ssDAF-12 act	hcDAF-12 act	DAX1 inh-2	AHR act	LXRb hcDAF ctr	hcDAF12 ag	hgDAF12 ag	LXRb DAF12 ctr
Oc1ccc(C=NNc2nc3ccccc3s2)c(O)c1	13*	2	1.8*	9.6*	3	x	2	5	11*	1
Cc1cc2nc(-c3ccc[nH]c3=O)[nH]c2cc1C	15*	3	1.2*	7.6*	-5	1	2	7.9*	12*	1
CCCCN(C(=O)c1ccco1)C1CCS(=O)(=O)C1 (stereo not drawn)	-3	1	-1	-1	0	0	x	x	x	x
Cc1cccc(C(=O)Nc2ccc3ccccc3c2)c1	14*	3	1	7.0*	6.8*	4	2	6.5*	23*	1
Cc1cc(Nc2ccccc2Br)n2nc(C)nc2n1	3	-1	-1	0	1	46	x	x	x	x
Cc1ccc(-c2cn(-c3ccccc3)c(SCC(=O)NC3CCS(=O)(=O)C3)n2)cc1C (stereo not drawn)	17*	2	0	8.4*	1	46	1	4	7	1
Cn1c(CNC(=O)c2ccc(Cl)cc2)nnc1SCC(=O)N1CCOCC1	3	-2	-1	1	0	0	x	x	x	x
COc1ccc(CCNC(=O)CN2c3cccc4cccc(c34)S2(=O)=O)cc1	1	0	-1	-1	0	x	x	x	x	x
COc1cccc(C(=O)O/N=C(\N)c2ccc(C)cc2)c1	16*	2	0	9.7*	4.5*	68*	1	7.2*	20*	1
Cc1cccc(N=C2NN=C(c3ccc4c(c3)OCCO4)CS2)c1	9	3	0	2	3	-6	x	x	x	x
Cc1ccc2nc(-c3ccc(O)cc3)oc2c1	19*	3	2.2*	9.0*	0	0	2	7.2*	21*	1
Cc1ccc(-c2nnc(-c3ccccc3Br)o2)cc1	20*	3	1.8*	15*	4	24	1	10*	20*	1
COCCNC(=O)C1(C)CCN(C(=O)c2sccc2C)C1 (stereo not drawn)	1	0	-1	2	x	x	x	x	x	x
COc1cccc(S(=O)(=O)Nc2ccc3c(c2)OCCO3)c1	-6	-1	-2	-3	-1	x	x	x	x	x
CCOC(=O)C1(Cc2ccccc2)CCN(Cc2ccccc2OC)CC1	-2	0	0	-3	x	x	x	x	x	x
CC(=O)Nc1cccc(/C(C)=N/NC(=O)c2cccs2)c1	18*	2	0	6.7*	4	5	0	1	1	0
COc1ccc(NC(=O)c2ccc(NC(=O)COC(=O)c3cnc(C)cn3)cc2)cc1	0	1	-1	0	0	6	x	x	x	x
CN(C)c1cccc(-c2cnc(N3CCC(C(N)=O)CC3)s2)c1	17*	x	1.8*	6.7*	x	x	2	6.0*	19*	1
COc1ccc(S(=O)(=O)N2CCCCC2)cc1NC(=O)CCCOc1ccc(C)cc1	2	-1	-1	1	0	0	x	x	x	x
Cc1ccc(-c2nc3ccccc3nc2NN)cc1	18*	3	2.2*	12*	5.1*	8	2	11*	20*	1
C[C@@H]1CC[C@@]2(O[C@@H](CCO)C[C@H](O)[C@H]2O)O1	-1	0	-1	-1	-1	-4	x	x	x	x
Cc1ccc(/C=C/c2ccc3cccc(O)c3n2)s1	18*	1	1.5*	8.9*	4	36	1	15*	16*	1
COc1ccc(/C(=N/Nc2ncnc3ccccc23)C(=O)O)cc1	16*	2	1.8*	11*	1	73*	0	7.5*	16*	1
COc1cc(CCC(=O)OCC(=O)N(CC(C)C)C2CCS(=O)(=O)C2)cc(OC)c1OC (stereo not drawn)	0	0	-1	-2	0	x	x	x	x	x
O=[N+]([O-])c1ccccc1-c1cc(-c2ccccc2O)n[nH]1	16*	2	1	7.9*	1	23	1	4	13*	0
SMILES	hgDAF12 agonist	DAX1 inh-1	ssDAF-12 act	hcDAF-12 act	DAX1 inh-2	AHR act	LXRb hcDAF ctr	hcDAF12 ag	hgDAF12 ag	LXRb DAF12 ctr
COCc1nnc(NC(=O)c2ccc(OC)cc2OC)s1	15*	2	0	6.8*	0	-1	1	4	12*	1
O=C(N/N=C/c1cc(Br)cs1)c1ccc2c(c1)OCCO2	15*	0	-1	6.6*	x	15	1	2	24*	1
Cc1occc1C(=O)Nc1ccc2ccccc2c1	14*	2	1.4*	11*	4.4*	15	1	5	16*	1
CCC(=O)Nc1ccc2oc(-c3cccc(C)c3)nc2c1	15*	4.2*	1	6.9*	-3	-4	2	7.9*	16*	1
Cc1ccccc1C(=O)Nc1ccccc1-n1cccc1	1	0	-1	1	0	5	x	x	x	x
Fc1ccc(Nc2nc(-c3cccnc3)cs2)cc1	17*	1	1.1*	10*	8.0*	39	1	10*	20*	1
